In the library only some 0.84% were active in any assay of this set; here they are far more common.
LRH-1 inv ag = suppresses constitutive activity of human LRH-1. HEK293T StAR-luciferase reporter, LRH-1 transfected, 24 h. inhibition, % at 3.6 µM. 360,000 tested, 0.13% active;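 active means inhibition above the mean inhibition of all tested compounds plus 3 SD, cut at about 73% in these data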
Target sequence (O00482 whole entry, looked up): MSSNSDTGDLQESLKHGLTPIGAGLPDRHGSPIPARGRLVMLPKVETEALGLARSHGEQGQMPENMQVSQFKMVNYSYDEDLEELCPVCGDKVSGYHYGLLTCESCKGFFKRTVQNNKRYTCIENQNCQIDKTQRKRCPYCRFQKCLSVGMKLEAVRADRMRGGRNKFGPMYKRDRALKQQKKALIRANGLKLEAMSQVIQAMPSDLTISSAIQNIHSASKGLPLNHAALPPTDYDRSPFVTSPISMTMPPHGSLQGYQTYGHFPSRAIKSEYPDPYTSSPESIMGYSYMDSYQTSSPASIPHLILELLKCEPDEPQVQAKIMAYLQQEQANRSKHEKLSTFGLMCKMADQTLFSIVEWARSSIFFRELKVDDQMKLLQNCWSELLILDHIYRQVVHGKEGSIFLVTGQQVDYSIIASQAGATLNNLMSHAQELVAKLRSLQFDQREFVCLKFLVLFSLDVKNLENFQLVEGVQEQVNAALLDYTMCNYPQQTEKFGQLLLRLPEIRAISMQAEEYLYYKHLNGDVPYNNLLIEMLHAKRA
SRC1 inh = inhibitors of human steroid receptor coactivator 1 (SRC1) | Q15788 | inhibition, % at 3.6 µM | 360,000 tested, 0.12% active | HEK293 GAL4-SRC1 luciferase reporter, luminescence | AID 588354;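 active means inhibition above the campaign mean plus 3 SD, with each screening campaign given its own cutoff, cut at about 60% in these data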
SRC2 inh = human SRC2 (NCOA2) inhibition; HEK293 GAL4-SRC2 luciferase reporter, luminescence; Q15596; inhibition, % at 9 µM; 370,000 tested, 0.17% active;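 active means inhibition above the mean inhibition of all tested compounds plus 3 SD, set per campaign, cut at about 52% in these data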
NCOA3 inh = inhibits human SRC3 coactivator. inhibition, % at 3.6 µM. HEK293 GAL4-SRC3 luciferase reporter, luminescence. Q9Y6Q9. 360,000 tested, 0.17% active;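 active means inhibition above a per-campaign cutoff, the mean of all compounds plus 3 SD, cut at about 60% in these data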;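 further: higher means less SRC3-driven luciferase light from the GAL4 reporter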
NR2F2 inh = blocks human COUP-TFII nuclear receptor | inhibition, % at 8.6 µM | HEK293T NGFI-A luciferase reporter, luminescence | P24468 | AID 686940 | 370,000 tested, 0.7% active;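 active means inhibition above a per-plate cutoff, mean inhibition of test wells between control levels plus 3 SD, cut at about 38% in these data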;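 further: cells cotransfected with COUP-TFII expression vector driving the NGFI-A reporter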
Gal4-VP16 ctr = counter-screen for COUP-TFII antagonists: inhibitors of VP16; shares compounds with NR2F2 inh; HEK293 Gal4-VP16 luciferase reporter, luminescence; inhibition, % at 8.5 µM; 2,500 tested, 25% active; in the data active means inhibition above about 13%
COUP-TFII conf = confirmation of human COUP-TFII (NR2F2) inhibitors. inhibition, % at 8.5 µM. AID 687008. 2,500 tested, 45% active. HEK293 NGFI-A luciferase reporter, luminescence. shares compounds with NR2F2 inh;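 active means mean inhibition over three repeats above a set limit taken from the earlier primary screen, cut at about 38% in these data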
A number is an active result; - = inactive; . = not tested or not shown.

SMILES	LRH-1 inv ag	SRC1 inh	SRC2 inh	NCOA3 inh	NR2F2 inh	others
N#Cc1cn(C2OC(CO)C(O)C2O)c2ncnc(N)c12 (stereo unspecified)	97	-	61	-	47	Gal4-VP16 ctr=-;COUP-TFII conf=-
CC(O)C1C=CC=CC(=O)OC2CC3OC4C5OC5(C)C(O)CC4(COC(=O)C(O)C(C)CCO1)C2(C)C31CO1 (stereo unspecified)	100	96	73	94	92	Gal4-VP16 ctr=25;COUP-TFII conf=92
Cc1[nH]nc2ccc(-c3cncc(OC[C@@H](N)Cc4c[nH]c5ccccc45)c3)cc12	99	94	.	94	.
O=C(Nc1ccc(OC(=O)N2CCCCC2)cc1)N1CCOCC1	-	-	84	-	78	Gal4-VP16 ctr=29;COUP-TFII conf=-
Cn1c(O)c(/C=N/N2CCOCC2)c(=O)n(C)c1=S	-	-	-	-	-
COC(=O)C1(N(C)c2ccccc2)CCN(Cc2ccccc2)CC1	.	.	-	.	-
O=C1CN=C(c2ccc[nH]2)c2cc(Cl)ccc2N1	-	-	53	-	-
C=C(C)CSc1nnc([C@@H](N)Cc2c[nH]c3ccccc23)o1	-	-	-	-	-
c1cncc(-c2ccc3n2Cc2cnnn2-c2ccccc2-3)c1	.	.	-	.	-
COC(=O)C(O)(c1ccc(NC(=S)NC(=O)c2ccc(Cl)cc2Cl)c(C)c1)C(F)(F)F (stereo unspecified)	-	-	-	-	-
Cc1cccc(C)c1-n1nnnc1C(CCc1ccccc1)N1CCC(n2c(=O)[nH]c3ccccc32)CC1 (stereo unspecified)	-	-	-	84	-
Cc1cccc(Cn2cc(C=O)c3ccccc32)c1	-	-	-	-	-
C[C@@H]1O[C@@H](O[C@H]2C[C@@H](O)[C@]3(CO)[C@H]4[C@H](O)C[C@]5(C)[C@@H](C6COC(=O)C6)CC[C@]5(O)[C@@H]4CC[C@]3(O)C2)[C@H](O)[C@H](O)[C@H]1O (stereo partly specified)	99	69	-	-	68	Gal4-VP16 ctr=21;COUP-TFII conf=59
CN1C(=O)[C@@]23C[C@]4(c5c[nH]c6ccccc56)c5ccccc5N(S(=O)(=O)c5ccccc5)[C@@H]4N2C(=O)[C@@H]1SS3	.	.	.	.	107	Gal4-VP16 ctr=88;COUP-TFII conf=90
CO[C@H]([C@H](C)/C=C/N(C)C=O)[C@@H](C)C(=O)CC[C@H](C)[C@H](O)[C@H](C)[C@H]1OC(=O)/C=C/C(C)=C/[C@H](O)[C@H](OC)C[C@@H]2C=CC[C@@H](C[C@H](OC)[C@@H](CO)[C@@H](OC)C[C@@H](OC)[C@@H]1C)O2	.	.	.	.	-
Cc1nccc2c1[nH]c1ccc(Br)cc12	-	-	-	-	-
O=C(NCCO)c1nsnc1NCCCl	-	-	-	-	-
O=Cc1cn(Cc2cccc([N+](=O)[O-])c2)c2ccccc12	81	-	-	-	-
N#CC1c2ccccc2-n2nncc2CN1C(=O)c1cccnc1 (stereo unspecified)	.	.	-	.	-
CC(O)C1C=CC=CC(=O)OC2CC3OC4C5OC5(C)CCC4(COC(=O)C4OC4(C)C(O)CO1)C2(C)C31CO1 (stereo unspecified)	99	95	74	94	91
O=C(NC(Cc1ccccc1)P(=O)(O)Oc1ccccc1)OCc1ccccc1 (stereo unspecified)	.	.	-	.	-
COC(=O)C1=C(c2ccc(-c3ccccc3)c(F)c2)C[C@@H]2CC[C@H]1N2C(=O)NCCOc1ccc(OC)cc1	-	-	-	-	40	Gal4-VP16 ctr=-;COUP-TFII conf=-
N=c1c2c(-c3ccccc3)c(-c3ccccc3)n(Cc3ccccc3)c2ncn1C1CCC(O)CC1 (stereo unspecified)	.	.	-	.	-
COC(=O)C1=C(c2ccc(-c3ccccc3)c(F)c2)C[C@@H]2CC[C@H]1N2C(=O)NCCNC(C)=O	-	-	-	-	-
Cc1ccccc1CCC[C@H](CC1CCCCC1)CN(C)C(=O)Oc1ccccc1	.	.	-	.	-
SMILES	LRH-1 inv ag	SRC1 inh	SRC2 inh	NCOA3 inh	NR2F2 inh	others
CC[C@H](C(N)=O)N1CCCC1=O	.	.	-	.	-
N=c1c2c(n(Cc3ccc(Cl)cc3Cl)c3c1CCC3)CCCC2	82	-	.	-	.
COC1=C(C)C(=O)C2=C(C1=O)C(CO)N1C(C#N)C3CC4C(C1C2N1CCOC41)N3C (stereo unspecified)	-	76	56	83	-
CC1CCOC(=O)C=CC=CC(=O)OC2CC3OC4C5OC5(C)C(O)CC4(COC(=O)C1O)C2(C)C31CO1 (stereo unspecified)	98	96	73	93	92	Gal4-VP16 ctr=23;COUP-TFII conf=89
Cc1ccc(Cn2nc(C(=O)Nc3ccc(Br)cc3)cc2C)cc1	-	-	-	-	53	Gal4-VP16 ctr=-;COUP-TFII conf=-
N#CCC[C@H]1CC[C@]2(CCCN(Cc3ccccn3)C2)O1	.	.	-	.	-
CC1=CC2OC3CC4OC(=O)C=CC=CC(C(C)O)OCC(O)C5(C)OC5C(=O)OCC2(CC1O)C4(C)C31CO1 (stereo unspecified)	98	96	65	93	92	Gal4-VP16 ctr=19;COUP-TFII conf=89
CNC(=O)Nc1ccc(C(=O)N/N=C\C23CC[C@@H](O)CC2(O)CC[C@@H]2[C@@H]3CCC3(C)C(C4=CC(=O)OC4)CCC23O)cc1 (stereo partly specified)	-	-	-	-	-
C[C@]12CCC3C(CC[C@H]4C[C@@H](O)CC[C@]34C)[C@H]1C=CC2=O (stereo partly specified)	-	-	-	-	-
COc1ccc2c(c1)[nH]c1c(C)nccc12	-	71	-	73	-
O=C(CN1C(=O)[C@@H](Cc2ccccc2)N=C(c2ccccc2)c2ccccc21)NC1CCCCC1	.	.	-	.	-
CC(=O)OC(C)(C)/C=C/C(=O)C(C)(O)C1C(O)CC2(C)C3CC=C4C(CC(O)C(=O)C4(C)C)C3(C)C(=O)CC12C (stereo unspecified)	-	-	62	-	-
C[n+]1ccc(-c2ccccc2)c2ccccc21	-	-	-	-	40	Gal4-VP16 ctr=-;COUP-TFII conf=-
CC(=O)N1c2ccccc2C(c2ccccc2)=NCC1C(=O)NCc1ccccc1 (stereo unspecified)	.	.	-	.	-
O=C(CNC(=O)OCc1ccccc1)NC(Cc1ccccc1)P(=O)(Oc1ccccc1)Oc1ccccc1 (stereo unspecified)	.	.	-	.	-
CC[C@H](C)[C@@H]1OC(=O)[C@H](C(C)C)N(C)C(=O)[C@H](C(C)C)NC(=O)[C@@H](C)[C@@H](CCCC#CBr)OC(=O)[C@H](C(C)C)N(C)C(=O)C2CCCN2C1=O (stereo partly specified)	.	.	.	.	-
CC[C@@]1(O)C(=O)OCc2c1cc1n(c2=O)Cc2cc3c(NC(=O)CN)cccc3nc2-1	-	-	-	-	-
C[C@]12CC[C@H](O)C[C@H]1CC[C@@H]1[C@@H]2CC[C@]2(C)[C@@H](C3=CC(=O)OC3)CC[C@]12O	102	83	-	85	77	Gal4-VP16 ctr=47;COUP-TFII conf=74
CN=C1CN=C(c2ccc[nH]2)c2cc(Cl)ccc2N1	.	.	.	.	-

Assay outcomes (PubChem BioAssay)
